For 88 molecules, max response, negative = inhibition results are on record in PubChem BioAssay AID652054 (National Center for Advancing Translational Sciences (NCATS), 2013).

About 9,100 (2.5%) of roughly 360,000 compounds were called active. Not shown: some 4% with an inconclusive outcome. Cut-off read from the data, not from the text of the source: active = max response below about -50%; inconclusive = no clear call, values can overlap the other calls; inactive = above that. What follows is part of a selection rich in actives, with near analogues and random picks from the rest.
% is set by controls: 0 for no effect and ±100 for the full control effect.

For this experiment, the target named is D(3) dopamine receptor (Homo sapiens) (UniProt P35462). Briefly: qHTS of D3 Dopamine Receptor Antagonist: qHTS. To be noted: D3R cells, DiscoveRx beta-arrestin luminescence, antagonist mode; active compounds read low. An excerpt: D3 DARs represent a very important target for the treatment of several neuropsychiatric disorders. Indeed, one of the most promising therapeutic applications for the D3 DAR is in the area of addiction and related disorders. […] These findings have been observed with a number of addictive substances including cocaine, amphetamine, nicotine, and alcohol. […] Antagonism of the D3 DAR may also be therapeutic in the treatment of schizophrenia or psychosis. […] Since the D3 DAR is expressed in areas of the CNS associated with the control of mood and emotion, it has been hypothesized that selective antagonism of the D3 DAR may be effective in treating psychosis without inducing the motor side effects typically seen with D2 DAR antagonists.
Sequence of D(3) dopamine receptor (Homo sapiens) (P35462 whole entry, looked up): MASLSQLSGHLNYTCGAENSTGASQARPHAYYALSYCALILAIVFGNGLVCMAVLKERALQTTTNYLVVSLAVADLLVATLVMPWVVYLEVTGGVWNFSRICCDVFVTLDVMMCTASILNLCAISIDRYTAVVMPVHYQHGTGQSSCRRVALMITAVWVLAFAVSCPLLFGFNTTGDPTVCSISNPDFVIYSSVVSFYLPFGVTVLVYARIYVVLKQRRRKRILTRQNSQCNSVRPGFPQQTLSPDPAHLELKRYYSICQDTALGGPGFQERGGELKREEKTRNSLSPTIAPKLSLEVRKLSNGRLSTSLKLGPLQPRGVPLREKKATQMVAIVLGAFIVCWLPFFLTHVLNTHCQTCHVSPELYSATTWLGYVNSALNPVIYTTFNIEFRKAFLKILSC
This part of the project aims to discover novel antagonist.
NIH Chemical Genomics Center [NCGC]
NIH Molecular Libraries Probe Centers Network [MLPCN]
Assay Submitter (PI): David Sibley, NINDS
Freshly passaged cells are plated in 1536 well white, solid bottom plates at a density of 1500 cells/well in 3microl of complete media. After an overnight incubation at 37 degrees C in 5% CO2, cells are loaded with 23nl of test compound from the compound library (as well as dopamine controls) using a 1536 pintool and incubated at 37 degrees C for 90 minutes. Two microliters of DiscoveRx reagent is then added to all cells, and they are incubated for an additional 30 - 60 minutes at room temperature. Following incubation, luminescence is measured on a ViewLux CCD-based luminometer reader using a 20 sec exposure time.
As for `CCOC(=O)[C@]12CCCC=C1N(CCC1=CCCCC1)C(=O)[C@H](CC(=O)N1CCN(C(=O)c3ccco3)CC1)C2`, the max response, negative = inhibition is 0% (inactive).
In the case of `Cc1ccc(NC(=S)N(CCCN2CCC(C)CC2)Cc2ccco2)cc1` it was -63.3% (active).
In the case of `O=C(Nc1cccc2cccnc12)c1ccc2sc([C@H]3C[C@H](O)[C@@H](CO)O3)nc2c1` it was 119% (inactive).
In the case of `CCSc1ncnc2c(C#N)c3n(c12)CCCCC3` it was -10.2% (inactive); in that of `COc1ccc(C2CC(c3cccc(OC)c3)=NN2c2ccc(S(N)(=O)=O)cc2)cc1` (stereo not drawn), 17.8% (inactive).
As to `FC(F)(F)C1CCCN(c2nsc3ccccc23)C1` (stereo not drawn), the max response, negative = inhibition was -81.7% (active).
As for `Cc1cccc(C(=O)C(O)(c2ccccc2)C2CCCCC2=O)c1` (stereo not drawn), the figure is 6.43% (inactive); as for `Cc1ccccc1S(=O)(=O)N1[C@@H](c2cccc(Cl)c2)C(C(=O)OC(C)(C)C)=CC[C@H]1c1ccc(Cl)cc1`, 6.92% (inactive); as for `CN(C)CC/C=C1\c2ccccc2CSc2ccccc21`, -54.4% (active).
In the case of `O=c1[nH]c(CSc2ncc(-c3ccc(F)cc3)n2Cc2ccco2)nc2ccccc12` it was 11.8% (inactive); in that of `O=C1[C@H]2[C@@H](c3ccc(Cl)cc3)N3C(=O)N(c4cccc(F)c4)C(=O)[C@@]3(Cc3ccccc3)[C@H]2C(=O)N1C1CCCCC1`, -0.596% (inactive).
Turning to `O=C(/C=C/[C@H]1O[C@@H](n2ccc(=O)[nH]c2=O)[C@H](O)[C@@H]1O)NCc1ccccn1`, the max response, negative = inhibition is 9.97% (inactive).
In the case of `Cc1ccc(CNC(=O)Nc2nnc([C@H]3C[C@H](O)[C@@H](CO)O3)s2)cc1` it was 10.5% (inactive); in that of `COc1ccc(C(NC(=O)C2CCN(CCCc3ccccc3)CC2)c2cccs2)cc1` (stereo not drawn), -15.9% (inactive).
Consider `COC(=O)[C@@]12C[C@@H](CC(=O)NCCCCc3ccccc3)C(=O)N(Cc3ccccc3)C1=CCC(C)(C)C2`, for which the max response, negative = inhibition was -9.89% (inactive).
In the case of `CCCCN(Cc1ccccc1)C(=O)C1CCN(Cc2sccc2C)CC1` it was -66.6% (active).
As for `CCC1CCC/C1=N\NC(=O)c1ccc(Cl)cc1` (stereo not drawn), the figure is -14% (inactive).
As for `CCCCCn1nnnc1-c1nc2cc3ccccc3cc2[nH]c1=O`, the figure is -8.12% (inactive); as for `COc1ccc(-c2cc(-c3ccc(N)cc3)nc(N)c2C#N)cc1OC`, 23.8% (inactive).
For the molecule `Cc1ccc(OCCNC(=O)CN2C(=O)NC3(CCCC3)C2=O)cc1`, the max response, negative = inhibition is -22.9% (inactive).
On to `CN1OC[C@@H]2CN(S(=O)(=O)c3cccc4ccccc34)[C@H](c3ccc(N4CCCCC4)cc3)C[C@@H]21`, for which the max response, negative = inhibition was 0% (inactive).
In the case of `CCOC(=O)C1CCN(C(=O)Nc2ccc(Cl)cc2)CC1` it was 0% (inactive); in that of `CC(C)Cc1nc(N2CCOCC2)c(C#N)c2c1CCC2`, 36.7% (inactive).
As for `COc1ccc(C(CNC(=O)c2ccc(OCc3cscn3)cc2)N2CCCC2)cc1` (stereo not drawn), the figure is -19.8% (inactive); as for `CCOC(=O)N1CCN(C(c2ccnc3ccccc23)c2nnnn2-c2c(C)cccc2C)CC1` (stereo not drawn), -7.2% (inactive); as for `COC(=O)c1cccc(NC(=O)CN2CCC(NC(=O)c3cc(OC)c(OC)c(OC)c3)CC2)c1`, 24% (inactive).
As for `CC1(C(=O)NS(=O)(=O)c2cccc(OC(F)F)c2)CCN1C(=O)C1CC1` (stereo not drawn), the figure is -9.73% (inactive); as for `OCCC1CN(Cc2cccc(O)c2)CCN1CCc1ccccc1` (stereo not drawn), -52.7% (active).
In the case of `COc1ccc(C(CNC(=O)c2cc3c(s2)CCCC3)N2CCOCC2)cc1` (stereo not drawn), the max response, negative = inhibition is -51.3% (active).
Take `CC(C)=C(NC(=O)c1ccccc1)C(=O)N/N=C(\C)c1ccccc1O`: the max response, negative = inhibition is -73.8% (active).
As for `N#Cc1c(-c2cccs2)nc(SCC(=O)c2ccc(Br)cc2)[nH]c1=O`, the figure is 4.64% (inactive); as for `CC1(C(=O)NCc2cccc3ccccc23)CCN1Cc1ccc(-c2ccccc2)o1` (stereo not drawn), 34.9% (inactive).
As for `Cc1cc(C)n(-c2nnc(N3CCN(c4ccccc4)CC3)nn2)n1`, the figure is -8.33% (inactive); as for `Cc1cccc2c1-c1sc(C(=O)NCCCN3CCc4ccccc4C3)cc1CO2`, -63.3% (active); as for `O=C(COc1ccc(Cl)cc1)NCCC1=CCCCC1`, -11.2% (inactive).
As for `COc1ccc(NC(=O)C/C(C)=N/NC(=O)c2cnccn2)cc1Cl`, the figure is 3.87% (inactive); as for `CC(C)[C@H](NC(=O)OCc1ccccc1)C(=O)OCc1ccccc1`, -14.6% (inactive); as for `CCOc1ccccc1NC(=O)NC1CCCCCCC1`, 0.28% (inactive).
For `COC(=O)c1ccc2nc(-c3ccc(Cl)cc3)c(Cc3cccc(F)c3)n2c1`, the max response, negative = inhibition is 88.8% (inactive).
In the case of `CC1CCN(CC(O)COc2ccc(C(=O)c3ccccc3)cc2)CC1` (stereo not drawn) it was 0% (inactive); in that of `CC1(C)OC(=O)C2=C(C[C@@H](C3CC3)O[C@H]2CCc2cccc(Cl)c2)O1`, 12.7% (inactive); in that of `CN(Cc1c(F)cccc1Cl)C(=O)COC(=O)Cn1cnc2ccccc2c1=O`, 16% (inactive).
In the case of `Cc1nc(C(F)(F)F)ccc1C(=O)N1CCC1(C)C(=O)NS(=O)(=O)c1ccc(F)cc1F` (stereo not drawn) it was 19.8% (inactive).
As for `O=S(=O)(c1cccc(C(F)(F)F)c1)N1c2ccccc2-n2cccc2C1c1cccnc1` (stereo not drawn), the figure is 9.86% (inactive).
With `Cn1c(CNC(=O)c2ccco2)nnc1SCC(=O)N1CCN(c2ccccc2)CC1`, the max response, negative = inhibition is 9.96% (inactive).
`COc1cc(CNCc2ccc(OC)c3ccccc23)cc(OC)c1OC`: the max response, negative = inhibition is 4.84% (inactive).
In the case of `O=C(CCCNS(=O)(=O)c1cccc2nsnc12)NCCN1CCN(c2ccccc2F)CC1`, the max response, negative = inhibition was -84.7% (active).
In the case of `CC1(C(=O)NS(=O)(=O)C2CC2)CCCN(C(=O)CSc2ccccc2)C1` (stereo not drawn) it was 0% (inactive); in that of `Cc1ccc(Cn2c(C)c(C(=O)NCc3ccccc3C(F)(F)F)sc2=O)cc1`, 11.8% (inactive).
As for `CCCCCC(=O)N1C[C@H](O)[C@@H](n2cc(COC(=O)c3ccccc3)nn2)C[C@@H]1c1ccc(C)cc1`, the figure is 8.87% (inactive).
Turning to `CCCCNCCS(=O)(=O)NCc1ccccc1`, the max response, negative = inhibition is -71.2% (active).
As for `Cc1cc(C)n(-c2ccc3nncn3n2)n1`, the figure is 1.57% (inactive); as for `O=C(O)c1ccccc1/C=N/Nc1ccc(S(=O)(=O)Nc2ccc(Cl)cc2)cc1[N+](=O)[O-]`, 6.67% (inactive); as for `CCOC(=O)C1CCCN(C(=O)/C=C/c2ccc(OC)cc2)C1` (stereo not drawn), -24.9% (inactive).
In the case of `NC(=NC(=O)c1ccccc1)N1CCOCC1` it was -52.7% (active); in that of `CC(=O)NC1C(Oc2ccc(C=O)cc2)OC(COC(C)=O)C(OC(C)=O)C1OC(C)=O` (stereo not drawn), 14.4% (inactive); in that of `COc1ccc(Sc2ccc(NC(=O)c3cccc(Cl)c3)cc2C#N)cc1`, 28.7% (inactive).
As for `CSc1ccc(CN2CCC2(C)C(=O)Nc2ccc(C)c(O)c2)cc1` (stereo not drawn), the figure is 51.8% (inactive); as for `CS/C(=C\C(=O)c1ccco1)Nc1ccccc1Cl`, 0.757% (inactive).
For `CCCCn1nnnc1C(c1cc2ccccc2o1)N(C)Cc1ccc(Cl)c(Cl)c1` (stereo not drawn), the max response, negative = inhibition was 16.5% (inactive).
In the case of `O=C(N/N=C/c1ccc(Cl)cc1)c1nc2ccc([N+](=O)[O-])cc2c(=O)[nH]1` it was 9.98% (inactive).
As for `Nc1nnc(SCC(=O)Nc2ccc3nc(SCC(=O)Nc4ccccc4)sc3c2)s1`, the figure is 0.758% (inactive); as for `COc1ccc(S(=O)(=O)N2CCOCC2)c(C)c1C`, -69.1% (active).
In the case of `Cc1ccc(-c2nc3c(C)cc(Br)cn3c2Cc2ccccc2)cc1` it was -0.352% (inactive); in that of `COc1ccc(CCC(C)N2CCc3ccccc3C2)cc1` (stereo not drawn), -112% (active); in that of `COc1ccc(-c2[nH]nc3c2C(c2ccncc2)C(C#N)=C(N)O3)cc1` (stereo not drawn), -18.7% (inactive).
As for `Cc1ccc2nc(-c3ccco3)c(Cc3cccc(Cl)c3)n2c1`, the max response, negative = inhibition is -5.94% (inactive).
As for `O=C(C=CC(=O)Nc1ccc(F)cc1F)Nc1ccc(F)cc1F`, the figure is 4.55% (inactive).
In the case of `O=C1Nc2ccccc2-n2nnnc2C1N1CCN(c2cccc(C(F)(F)F)n2)CC1` (stereo not drawn) it was 11.4% (inactive); in that of `O=C(Nc1ccc(Cl)cc1)c1csc([C@H]2C[C@H](O)[C@@H](CO)O2)n1`, 0% (inactive); in that of `COc1cc(=O)[nH]c(=O)n1C(=O)Cc1ccccc1`, -54.3% (active).
In the case of `COc1ccc(Cl)cc1-c1cc(C(=O)Nc2cc(OC)c(OC)c(OC)c2)[nH]n1` it was 106% (inactive); in that of `CC1=C/C(=N\OS(=O)(=O)c2ccccc2)C=CC1=O`, -80.7% (active); in that of `CC(=O)Nc1cccc(-c2cc3nc(NCc4cccnc4)n(C)c(=O)c3s2)c1`, 17.6% (inactive).
As to `CCc1cccc(C)c1NC(=O)COC(=O)CNC(=O)c1cccs1`, the max response, negative = inhibition was 5.78% (inactive).
With `C[C@@H]1CN([C@@H](C)CO)C(=O)CCCn2cc(nn2)CO[C@H]1CN(C)S(=O)(=O)c1ccc(-n2cccn2)cc1`, the max response, negative = inhibition is -5.35% (inactive).
In the case of `N#Cc1nc(N)nc(N(c2ccccc2)c2ccccc2)n1` it was -74% (active).
As for `O=C(CCCN1CCc2[nH]c3ccc(F)cc3c2C1)c1ccc(F)cc1`, the figure is -89.2% (active); as for `CC(=O)c1cccc(S(=O)(=O)N2CCC(n3nnc4cc(F)ccc43)CC2)c1`, -14.5% (inactive).
As for `CCCCn1nnnc1C(c1ccccc1)N1CCN(c2ccccc2OC)CC1` (stereo not drawn), the figure is -12.3% (inactive); as for `C[C@H]1COc2cc(N3CCSCC3)ccc2S(=O)(=O)N1`, -22.5% (inactive).
With `CCOC(=O)[C@]12CCC=C1N(CCC1=CCCCC1)C(=O)[C@H](CC(=O)NCc1ccc(C)o1)C2`, the max response, negative = inhibition is 16.1% (inactive).
In the case of `CCOC(=O)N1CCC(Nc2c(NCCN3CCN(c4cccc(Cl)c4)CC3)c(=O)c2=O)CC1` it was 0.472% (inactive).
In the case of `COc1ccc2cc1Oc1ccc(cc1)C[C@H]1c3cc(c(OC)cc3CCN1C)Oc1c(O)c(OC)cc3c1[C@H](C2)N(C)CC3` it was -18.7% (inactive); in that of `COc1ccc(N2CCN(Cc3nnc(-c4ccccc4)o3)CC2)cc1`, 11.3% (inactive).
As to `CC(C)NC(=O)C1(C)CCCCN1Cc1cccc(C(F)(F)F)c1` (stereo not drawn), the max response, negative = inhibition was 0% (inactive).
As for `CC(O)(c1cccc(F)c1)c1nc(-c2ccc3c(c2)OCO3)cs1` (stereo not drawn), the figure is -22.4% (inactive); as for `CC(C)(Oc1ccc(C2CC2(Cl)Cl)cc1)C(=O)O` (stereo not drawn), -111% (active).
